For two compounds, activity, lower = more toxic results are on record in PubChem BioAssay AID720619 (Broad Institute, 2013).

This test is described as follows: viability loss in HT-29 adenocarcinoma cells – cell-based, Alamar Blue fluorescence, several timepoints, dry powder, mechanism study for HRAS target identification, late-stage follow-up (AID 720619). The note with it: HT-29 viability.
Where [1] appears, read: 48 h, at 35 µM (top of the series).

Each structure is given as a SMILES string. Inconclusive results are not listed. Activity calls are given as the source filed them.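 The calls were made as follows: active = toxic at all three exposure times, half-maximal drop reached within twice the top dose; inconclusive = exposure times disagree, or curves are weak, flat or poorly fitted; inactive = inactive at every exposure time.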

As for `CCC(=O)N(c1ccc(OC)c(Cl)c1)C(C(=O)NCCc1ccccc1)c1cccs1` (centres undefined), the activity, lower = more toxic is 32.2% (inactive) under setting [1] and 5.18% (8 h treatment, at 35 µM).
The matching figures for `Cc1onc(C(=O)N2CCN(C(c3ccncc3)c3ccncc3)CC2)c1[N+](=O)[O-]`: 7.85% (inactive) and -3.11%.
